{"source": "PubChem BioAssay (NCI)", "note": "This is part of a sample that, as a whole, favours compounds with a hit. Of some 79,000 tested, about 15% had one in any assay. Values without a mark were called inactive. Active and inactive are the calls of the source. Rule as the data show it: active = growth inhibition above about 70%; inactive = the rest.", "data": [{"experiment": "NCI Yeast Anticancer Drug Screen. Data for the mec2-1 strain (AID 157)", "conditions": "S. cerevisiae mec2-1 strain, at 100.0 µM, hits give high values", "outline": "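Strain: mec2-1 (DNA repair/cell cycle alteration). Compound exposure, then growth measured; inhibition expressed relative to vehicle.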", "values": [{"smiles": "O=CC=C(c1ccccc1)c1ccccc1", "growth inhibition": "98% (active)"}, {"smiles": "FC(F)(F)c1nc2nc(Cl)c(Cl)nc2n1CCCN1CCOCC1", "growth inhibition": "27%"}, {"smiles": "BrCC[P+](c1ccccc1)(c1ccccc1)c1ccccc1", "growth inhibition": "97% (active)"}, {"smiles": "N#CSc1ccc(S(N)(=O)=O)cc1", "growth inhibition": "63%"}, {"smiles": "O=[N+]([O-])c1ccc2nc3ccccc3cc2c1", "growth inhibition": "84% (active)"}, {"smiles": "O=C(NC(Nc1ccc(F)c(Cl)c1)(C(F)(F)F)C(F)(F)F)C(C(F)(F)F)C(F)(F)F", "growth inhibition": "98% (active)"}, {"smiles": "O=C(/C=C\\c1ccc(Cl)cc1Cl)c1cccs1", "growth inhibition": "10%"}, {"smiles": "O=C(NCCCCNCCCNC(=O)c1cc(-c2ccccc2)nc2ccccc12)c1cc(-c2ccccc2)nc2ccccc12", "growth inhibition": "94% (active)"}, {"smiles": "NC(=NCc1ccccc1)N/N=C\\c1ccnc2ccccc12", "growth inhibition": "27%"}, {"smiles": "CCCCN(CCCC)CCSc1ccc(Cl)cc1", "growth inhibition": "92% (active)"}, {"smiles": "COc1cc(C2C3=C(COC3=O)Oc3cc4c(cc32)OCO4)ccc1O", "note": "(centres undefined)", "growth inhibition": "33%"}, {"smiles": "C#CCCCc1ccccc1", "growth inhibition": "98% (active)"}, {"smiles": "CCc1ccc(NS(=O)(=O)c2ccccc2)c([N+](=O)[O-])c1", "growth inhibition": "81% (active)"}, {"smiles": "COc1ccc(C2c3cc4c(cc3OC(C)(O)C2C)OCO4)c(OC)c1", "note": "(centres undefined)", "growth inhibition": "94% (active)"}, {"smiles": "COC(=O)c1ccc(CCC2=CC(=O)C(Br)=CC2=O)cc1", "growth inhibition": "19%"}, {"smiles": "NNC(=O)CCc1ccc2ccc3ccccc3c2c1", "growth inhibition": "50%"}, {"smiles": "Cn1c2ccccc2c(=O)c2cc(NC(=O)CCCCC(=O)Nc3ccc4c(c3)c(=O)c3ccccc3n4C)ccc21", "growth inhibition": "47%"}, {"smiles": "CC(CC(C)(C)[N+](C)(C)C)[N+](C)(C)C", "note": "(centres undefined)", "growth inhibition": "-4%"}, {"smiles": "CC1CCN(CCC(=O)c2ccc(Cl)cc2)CC1", "growth inhibition": "27%"}, {"smiles": "CCCCCCCCCCCCCCC(C(=O)[O-])[n+]1ccccc1", "note": "(centres undefined)", "growth inhibition": "95% (active)"}, {"smiles": "CNC1C(OC2C(OC3C(O)C(O)C(N=C(N)N)C(O)C3N=C(N)N)OC(C)C2(O)CO)OC(CO)C(O)C1O", "note": "(centres undefined)", "growth inhibition": "-3%"}, {"smiles": "O=C(O)c1ccccc1-c1ccccc1C(=O)Nc1ccc2c(c1)Cc1ccccc1-2", "growth inhibition": "99% (active)"}, {"smiles": "O=[N+]([O-])c1cccc2nc3ccccc3c(NCCCN3CCOCC3)c12", "growth inhibition": "99% (active)"}, {"smiles": "C=CC(C)(O)CCC1C(=C)C(O)CC2C(C)(C)CCCC12C", "note": "(centres undefined)", "growth inhibition": "50%"}, {"smiles": "CN1c2ccc(Cl)cc2C(=O)NC1c1ccc([N+](=O)[O-])s1", "note": "(centres undefined)", "growth inhibition": "96% (active)"}, {"smiles": "[O-][n+]1c2ccc(O)cc2nc2ccc(Br)cc21", "growth inhibition": "61%"}, {"smiles": "O=C1c2ccccc2-c2nc3ccccc3nc21", "growth inhibition": "67%"}, {"smiles": "CCCCN1C(=O)N(c2ccc(OCC)cc2)C2N(CCCC)C1C(C)(C)C2(C)C", "note": "(centres undefined)", "growth inhibition": "22%"}, {"smiles": "CO[C@H]1C[C@](C)(O)Cc2cc3c(c(O)c21)C(=O)c1c(O)cc2c(c1C3=O)O[C@@H]1O[C@@]2(C)[C@H](O)[C@@H](N(C)C)[C@@H]1O", "growth inhibition": "-6%"}, {"smiles": "COc1cc2c(cc1[N+](=O)[O-])C(=O)C(Br)(Br)CCC2", "growth inhibition": "96% (active)"}, {"smiles": "O=C1OC(CCl)CN1/N=C/c1ccc([N+](=O)[O-])o1", "note": "(centres undefined)", "growth inhibition": "19%"}, {"smiles": "CN(C)CCOc1ccc2c(c1)C/C(=C/c1ncc([N+](=O)[O-])n1C)C2=O", "growth inhibition": "90% (active)"}, {"smiles": "CCCCCCCCCCCCCCCCCCN(C)CC(COP(=O)([O-])OCC[N+](C)(C)C)OC", "note": "(centres undefined)", "growth inhibition": "99% (active)"}, {"smiles": "CC(C)c1ccccc1NC(=O)/C(Cl)=C(\\Cl)C(=O)O", "growth inhibition": "99% (active)"}, {"smiles": "O=[N+]([O-])C(=C(Sc1ccccc1)Sc1ccccc1)C(Cl)=C(Cl)Cl", "growth inhibition": "46%"}, {"smiles": "C(=C\\c1ccccc1)/COc1ccccc1C(N1CCOCC1)n1nc2ccccc2n1", "note": "(centres undefined)", "growth inhibition": "98% (active)"}, {"smiles": "O=C1C(Nc2ccccc2)=C(Oc2ccccc2)C(=O)c2ccccc21", "growth inhibition": "2%"}, {"smiles": "CCN(CC)CCN1C(=O)c2cccc3cc(OC)cc(c23)C1=O", "growth inhibition": "16%"}, {"smiles": "CN(C)Cc1cc(N=Nc2ccc(Cl)cc2)cc(CN(C)C)c1O", "growth inhibition": "15%"}]}]}
